Calls of active or inactive are those of the source.

The test system of assay [1] is Plasmodium falciparum Sir2 (PF13_0152, Sir2A). Description: Plasmodium falciparum Sir2A binding compounds – biochemical, small-molecule microarray, 635 nm fluorescence, primary screen (AID 1098).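 Note: score merges spot fluorescence intensity with its signal-to-noise ratio.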 Particulars: fluorescence 635 nm, higher = more signal.
Assay [2] is described as follows: probe aDKK1 binding to arrayed compounds – biochemical, biotinylated probe, 635/667 nm fluorescence, primary screen (AID 1099).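 Note: score merges 667nm spot fluorescence with signal to noise across triplicate slides; reference of the scale not given here.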 Particulars: small-molecule microarray, higher = more signal.
Assay [3] in a line: probe aCHRDL2 binding to arrayed compounds – biochemical, biotinylated probe, 635/667 nm fluorescence, primary screen (AID 1100). The note with it: small-molecule microarray, higher = more signal.
Assay [4] can be described thus: change in splice reporter luminescence, either direction, cell-based, HEK293, spliceosome inhibition project, primary screen (AID 1101).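 Note: HEK293 cells carrying a splicing-competent luciferase reporter gene; test concentration not given here.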 Particulars: HEK293 splicing luciferase reporter, 24 h, higher = more signal, called active from +8 up or from −8 down.
In assay [5] the target is Fibroblast growth factor 10 (Homo sapiens) (UniProt O15520). Description: compounds binding fibroblast growth factor 10 – biochemical, small-molecule microarray, 635 nm fluorescence, primary screen (AID 1102). Particulars: FGF10 binding, fluorescence 635 nm, higher = more signal.
Sequence of Fibroblast growth factor 10 (Homo sapiens) (O15520 whole entry, looked up): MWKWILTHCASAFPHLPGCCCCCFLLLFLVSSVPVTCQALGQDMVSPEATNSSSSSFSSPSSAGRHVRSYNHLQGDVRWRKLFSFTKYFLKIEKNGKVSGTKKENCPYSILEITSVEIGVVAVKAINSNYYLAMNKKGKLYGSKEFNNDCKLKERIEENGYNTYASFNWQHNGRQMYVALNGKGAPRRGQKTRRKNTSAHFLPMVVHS
Assay [6] has as its system glycogen synthase kinase-3 (GSK3A per assay name; protocol says GSK3B). The experiment in a line: compounds binding glycogen synthase kinase-3 – biochemical, small-molecule microarray, 635 nm fluorescence, GSK3A, primary screen (AID 1103). Note: the record names both GSK3A and GSK3B. Particulars: fluorescence 635 nm, higher = more signal.
Assay [7] concerns the target Epidermal growth factor receptor (Homo sapiens) (UniProt P00533). The experiment in a line: compounds binding epidermal growth factor receptor – biochemical, small-molecule microarray, 635 nm fluorescence, primary screen (AID 1104).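 Note: score merges 667 nm emission intensity with spot signal to noise over triplicate slides.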 Particulars: EGFR binding, higher = more signal.
Assay [8] deals with Follistatin-related protein 3 (Homo sapiens) (UniProt O95633). Description: compounds binding follistatin-related protein 3 – biochemical, small-molecule microarray, 635 nm fluorescence, primary screen (AID 1105).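 Note: score merges emission near 667 nm and signal to noise per printed spot across three slides.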 The note with it: FSTL3 binding, higher = more signal.
Sequence of Follistatin-related protein 3 (Homo sapiens) (O95633 whole entry, looked up): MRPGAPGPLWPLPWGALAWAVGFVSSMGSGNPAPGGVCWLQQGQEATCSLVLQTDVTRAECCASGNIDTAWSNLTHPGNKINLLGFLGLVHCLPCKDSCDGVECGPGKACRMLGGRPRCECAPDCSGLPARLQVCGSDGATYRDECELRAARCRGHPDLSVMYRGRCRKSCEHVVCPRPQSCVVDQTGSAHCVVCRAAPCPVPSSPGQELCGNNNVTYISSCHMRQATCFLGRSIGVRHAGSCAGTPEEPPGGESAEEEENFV
For assay [9], the target named is Dickkopf-related protein 1 (Homo sapiens) (UniProt O94907). The experiment in a line: small molecules binding DKK1 protein – biochemical, small-molecule microarray, 635 nm fluorescence scan, primary screen (AID 1106).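 Note: score merges emission near 667 nm with signal to noise over three replicate slides.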 Particulars: higher = more signal.
Sequence of Dickkopf-related protein 1 (Homo sapiens) (O94907 whole entry, looked up): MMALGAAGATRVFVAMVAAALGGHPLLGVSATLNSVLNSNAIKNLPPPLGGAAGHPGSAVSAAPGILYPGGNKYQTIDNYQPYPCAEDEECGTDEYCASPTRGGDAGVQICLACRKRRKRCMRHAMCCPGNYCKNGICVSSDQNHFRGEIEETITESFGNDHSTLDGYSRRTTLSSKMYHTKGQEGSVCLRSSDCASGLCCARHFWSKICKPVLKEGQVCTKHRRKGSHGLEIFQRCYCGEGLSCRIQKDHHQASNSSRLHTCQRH
For assay [10], the system named is Inhibin beta A chain (activin A). Description: small molecules binding activin A – biochemical, small-molecule microarray, 635 nm fluorescence scan, primary screen (AID 1107).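 Note: mouse activin A protein probed at 4.33 µg/mL on printed slides; score merges bound-protein fluorescence near 667 nm with spot signal-to-noise.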 Particulars: INHBA, higher = more signal.

Sequence of Epidermal growth factor receptor (Homo sapiens) (P00533 whole entry, looked up): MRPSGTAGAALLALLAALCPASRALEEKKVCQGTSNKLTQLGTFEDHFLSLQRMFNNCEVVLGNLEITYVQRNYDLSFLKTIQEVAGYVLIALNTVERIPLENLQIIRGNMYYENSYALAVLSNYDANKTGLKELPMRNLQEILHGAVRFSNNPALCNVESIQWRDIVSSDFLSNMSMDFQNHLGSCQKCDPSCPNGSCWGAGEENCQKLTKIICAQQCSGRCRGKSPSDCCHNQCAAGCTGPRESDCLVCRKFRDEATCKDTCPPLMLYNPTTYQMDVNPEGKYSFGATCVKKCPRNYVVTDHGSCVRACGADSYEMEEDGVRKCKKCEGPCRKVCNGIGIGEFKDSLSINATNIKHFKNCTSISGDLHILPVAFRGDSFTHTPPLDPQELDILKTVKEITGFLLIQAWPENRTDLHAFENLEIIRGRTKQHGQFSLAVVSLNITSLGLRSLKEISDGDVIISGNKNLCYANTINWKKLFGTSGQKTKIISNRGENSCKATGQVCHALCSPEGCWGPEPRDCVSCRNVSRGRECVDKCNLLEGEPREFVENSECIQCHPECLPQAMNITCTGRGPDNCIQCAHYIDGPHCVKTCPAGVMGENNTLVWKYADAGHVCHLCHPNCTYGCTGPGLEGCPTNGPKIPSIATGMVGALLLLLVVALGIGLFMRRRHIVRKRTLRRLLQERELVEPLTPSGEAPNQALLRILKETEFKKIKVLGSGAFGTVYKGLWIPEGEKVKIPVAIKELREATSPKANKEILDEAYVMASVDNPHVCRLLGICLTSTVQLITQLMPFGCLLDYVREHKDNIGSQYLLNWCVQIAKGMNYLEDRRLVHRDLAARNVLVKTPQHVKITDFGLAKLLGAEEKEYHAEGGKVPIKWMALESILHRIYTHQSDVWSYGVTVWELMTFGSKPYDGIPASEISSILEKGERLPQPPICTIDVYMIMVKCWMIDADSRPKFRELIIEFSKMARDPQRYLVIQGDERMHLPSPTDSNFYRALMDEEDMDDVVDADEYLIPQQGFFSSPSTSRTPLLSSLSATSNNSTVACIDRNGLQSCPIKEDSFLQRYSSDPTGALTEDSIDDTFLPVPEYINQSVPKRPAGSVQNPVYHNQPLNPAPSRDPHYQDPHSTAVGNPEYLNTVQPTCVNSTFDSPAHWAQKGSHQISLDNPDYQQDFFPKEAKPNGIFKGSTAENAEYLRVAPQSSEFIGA

For `O=C1C2C=CC(C(O)c3ccc(F)cc3)N(Nc3ccccc3F)C2C(=O)N1c1ccccc1` (stereo not given), the composite z-score is 1.47 in assay [1]; 0.131 in assay [2]; 0.996 in assay [3]; 0.678 in assay [5]; -0.412 in assay [6]; -0.609 in assay [7]. Besides, the composite z-score in assay [8] was 0.396; in assay [9], -0.868; in [10] it was 0.503. The z-score in assay [4] is 1.34 (inactive).

For the compound `COCCOC(=O)N1C(=O)[C@@]2(c3cc(C#Cc4ccc(OC)cc4)ccc31)[C@H](c1ccc(O)cc1)N1[C@H](c3ccccc3)[C@H](c3ccccc3)OC(=O)[C@H]1[C@@H]2C(=O)NC[C@H](O)c1ccccc1`, the composite z-score in assay [1] was 1.47; in assay [2], -0.0755; in assay [3] it was -0.378; in assay [5] it was 1.42; in assay [6] it was 1.31; in [7] it was 0.769. Besides, the composite z-score was determined as 1.4 in assay [8], 0.811 in [9] and 0.113 in assay [10]. Moreover, the z-score in [4] is -1.68 (inactive).

Regarding `COc1ccc(CCNC(=O)[C@@H]2c3ccccc3C(=O)N(C3Cc4ccccc4C3)[C@H]2c2ccc(CO)cc2)cc1`, the composite z-score in [1] is 0.613; in assay [2], -0.124; in assay [3], 0.857; in assay [5], 0.0846; in assay [6], 0.316; in assay [7] it was -0.19. Further, the composite z-score in assay [8] was 0.0595; in assay [9], -0.337; in assay [10], 0.832. Besides, in [4], the z-score is 0.54 (inactive).

As to `[N-]=[N+]=Nc1ccccc1C[C@]1(C(N)=O)N=C(c2ccc(OCCCO)cc2)O[C@H]1c1ccccc1`, the composite z-score is 1.13 in assay [1]; 0.0609 in assay [2]; 0.875 in [3]; 0.181 in [5]; 0.532 in assay [6]; -1.44 in [7]. In addition, the composite z-score is -0.255 in [8], -0.748 in assay [9] and 0.511 in assay [10]. For the same compound, in [4], the z-score is 0.297 (inactive).

In the case of `Cc1ccc(S[C@]2(C(=O)NCCN3CCOCC3)CC(=O)N(Cc3ccccc3Cl)[C@@H]2c2ccc(CO)cc2)cc1`, the composite z-score in assay [1] is 0.588; in [2], -0.123; in assay [3] it was 0.841; in [5] it was 1; in [6], -1.4; in [7], -0.342. Also, the composite z-score in assay [8] is -0.51; in assay [9], -0.844; in assay [10], 0.425. Further, the z-score in [4] was -1.38 (inactive).

Turning to `O=C(NCc1ccc(F)cc1)[C@H]1C[C@H]2C(=O)N[C@@H](Cc3ccccc3)C(=O)N2[C@H]1c1ccc(O)cc1`, the composite z-score is 1.06 in assay [1]; -0.103 in [2]; 0.105 in assay [3]; 0.123 in assay [5]; -0.469 in assay [6]; -0.394 in [7]. The composite z-score in assay [8] is -0.383; in assay [9], 0.274; in [10], -0.266. Also, the z-score in [4] is -0.41 (inactive).

On to `C[N+](C)(C)CCCCNC(=O)[C@H]1C[C@H]2C(=O)N[C@@H](Cc3ccccc3)C(=O)N2[C@H]1c1ccc(O)cc1`, for which the composite z-score was 0.137 in assay [1]; -0.0123 in assay [2]; -0.0505 in assay [3]; 0.612 in assay [5]; 0.0215 in assay [6]; 0.231 in [7]. For the same compound, the values for the composite z-score in [8], in assay [9] and in assay [10] were 0.953, 1.22 and 0.859, respectively. Further, the z-score in [4] was 0.0946 (inactive).

Turning to `CCN(CC)c1ccc(N2CC=CC34O[C@@H]5/C=C\CCCOC(=O)C5[C@H]3C(=O)N(CCO)[C@@H]4C2=O)cc1` (stereo not given in full), the composite z-score in [1] is 1.1; in assay [2] it was -0.221; in [3], 0.63; in assay [5], -1.12; in [6], -0.404; in assay [7], -1.28. Besides, the composite z-score is -0.957 in assay [8], -1.14 in assay [9] and 0.0809 in assay [10]. Also, the z-score in assay [4] was -0.375 (inactive).

In the case of `C#CCN(Cc1ccccc1Br)C(/C=C/c1ccccc1)CO` (stereo not given), the composite z-score in assay [1] was -0.877; in assay [2], -0.23; in [3] it was 0.326; in assay [5] it was 0.168; in assay [6], -0.398; in assay [7], -0.153. The values for the composite z-score in assay [8], in assay [9] and in assay [10] were -0.649, -0.0455 and 0.904, respectively. Besides, the z-score in assay [4] is -1.03 (inactive).

On to `O=C1[C@H]2C=C(Br)[C@H](C[C@@H]2OCCCCO)[C@@]12CO2`, for which the composite z-score in assay [1] was 1.02; in assay [2], -0.257; in assay [3], -0.504; in assay [5], 0.177; in assay [6], 0.0613; in assay [7], 0.224. For the same compound, the values for the composite z-score in assay [8], in [9] and in assay [10] were -0.0883, 0.438 and 0.646, respectively. Moreover, the z-score in assay [4] is -0.238 (inactive).

Turning to `COC(=O)C(CC#Cc1ccc2c(c1)[C@]1(C(=O)N2)[C@H](c2ccc(O)cc2)N2[C@H](c3ccccc3)[C@H](c3ccccc3)OC(=O)[C@H]2[C@@H]1C(=O)Nc1nc2ccccc2s1)C(=O)OC`, the composite z-score was 1.59 in [1]; -0.0329 in [2]; -0.105 in assay [3]; 1.27 in assay [5]; 1.04 in [6]; 0.626 in assay [7]. Also, the composite z-score was 0.929 in [8], 0.581 in assay [9] and 0.598 in [10]. Besides, the z-score in assay [4] is -0.596 (inactive).

As for `C=CC[C@]1(C(=O)N2CCCCC2)N=C(c2ccc(OCCCO)cc2)O[C@H]1c1ccccc1`, the composite z-score in assay [1] was found to be 1.25; in assay [2] it was 1.16; in assay [3] it was 1.11; in [5], 0.228; in assay [6], 1.3; in assay [7], 0.0792. For the same compound, the composite z-score in assay [8] is -0.0013; in assay [9], 0.191; in assay [10], 1.11. Besides, the z-score in assay [4] was -0.0569 (inactive).

`O=C1c2ccccc2[C@](Cc2ccccc2I)(C(=O)NC2CC2)[C@H](c2ccc(CO)cc2)N1C1CCCCC1`: the composite z-score in assay [1] is 1.19; in assay [2], -0.809; in [3] it was -0.589; in assay [5], 0.724; in assay [6], 1.33; in assay [7], 0.543. For the same compound, the composite z-score in assay [8] was 1.05; in assay [9], 0.529; in assay [10] it was 0.435. In addition, in assay [4], the z-score was -0.578 (inactive).

As to `O=C1C2C=CC(C(O)C3CCCCC3)N(Nc3ccc([N+](=O)[O-])cc3)C2C(=O)N1c1ccccc1` (stereo not given), the composite z-score was 1.26 in [1]; -0.236 in assay [2]; 0.783 in assay [3]; -0.901 in assay [5]; 1.31 in assay [6]; -1.54 in assay [7]. The composite z-score is -0.677 in [8], -1.49 in assay [9] and -1.28 in assay [10]. Moreover, the z-score in assay [4] is -1.04 (inactive).

In the case of `COC(=O)C(CC#Cc1ccc2c(c1)[C@]1(C(=O)N2)[C@H](C(=O)O)[C@H]2C(=O)O[C@H](c3ccccc3)[C@H](c3ccccc3)N2[C@@H]1c1ccc(O)cc1)C(=O)OC`, the composite z-score is 0.472 in [1]; -0.0082 in assay [2]; 0.634 in assay [3]; 0.284 in assay [5]; -0.266 in assay [6]; -0.46 in assay [7]. Also, the composite z-score was -0.662 in [8], -0.685 in assay [9] and -1.07 in [10]. Further, the z-score in [4] was 0.199 (inactive).

Regarding `COc1ccc(CCN2C(=O)[C@@]3(c4ccc([N+](=O)[O-])cc4)CC(=O)N(C4CCCCC4)[C@@H]3c3ccc(CO)cc32)cc1`, the composite z-score in assay [1] was 0.582; in assay [2] it was 0.274; in assay [3], 0.181; in [5], 0.586; in [6] it was 0.711; in assay [7], -0.267. In addition, the results for the composite z-score in assay [8], in [9] and in assay [10] were 1.2, 1.48 and 0.889, respectively. For the same compound, the z-score in [4] was -0.0884 (inactive).

The values above are taken from PubChem BioAssay.
